# PubChem BioAssay
# A number with no mark means an inactive call. The source made the active and inactive calls. Rule as the data show it: active = fold change permeability below about 0.7 or above about 1.3; inactive = in between.
# Assay: modulators of brain endothelial barrier permeability, primary screen, cell-based, FITC-avidin fluorescence, HTS (AID 1963498); also: test concentration not given here
# Conditions: actives lie on both sides
row,SMILES,fold change permeability
1,CC(=O)[C@]1(O)Cc2c(O)c3c(c(O)c2[C@@H](O[C@H]2C[C@H](N)[C@H](O)[C@H](C)O2)C1)C(=O)c1ccccc1C3=O,3.4 (active)
2,COc1ccccc1CNCCCCCCNCCCCCCCCNCCCCCCNCc1ccccc1OC,0.8
3,COc1ccc(CCN(C)CCc2ccc(OC)c(OC)c2)cc1OC,2 (active)
4,NCCS(=O)O,1
5,CC(C)(C)c1ccc(C(O)CCCN2CCC(C(O)(c3ccccc3)c3ccccc3)CC2)cc1 (centres undefined),1.4 (active)
6,N[C@@H](Cc1c[nH]c2ccccc12)C(=O)O,1.3 (active)
7,CCOC(=O)c1c(CSc2ccccc2)n(C)c2cc(Br)c(O)c(CN(C)C)c12,1.4 (active)
8,CN1CCC(=C2c3ccccc3CCn3c(C=O)cnc32)CC1,1
9,O=c1n(CCCN2CCN(c3cccc(Cl)c3)CC2)nc2ccccn12,1.1
10,COc1ccccc1N1CCN(CC(O)COc2cccc3ccccc23)CC1 (centres undefined),0.8
11,CN1CCN(C2Cc3ccccc3Sc3ccc(Cl)cc32)CC1 (centres undefined),1.2
12,O=C(O)c1ccc(-c2ccc(/C=C3\SC(=S)N(Cc4ccccc4)C3=O)o2)cc1,2 (active)
13,CC(C)(Sc1ccc(CCN(CCCCC2CCCCC2)C(=O)NC2CCCCC2)cc1)C(=O)O,1
14,Cc1cccc(-c2[nH]c(C(C)(C)C)nc2-c2ccc3nccnc3c2)n1,1.4 (active)
15,CCNCc1nc2c(N)nc3ccccc3c2n1CC(C)(C)O,1.1
16,CC12CC3CC(C)(C1)CC(N)(C3)C2,0.8
17,CS(=O)(=O)c1ccc(C2=C(c3ccccc3)C(=O)OC2)cc1,0.8
18,Cc1cc(C)cc(NC(=O)CN(c2cc([N+](=O)[O-])ccc2C)S(C)(=O)=O)c1,1.5 (active)
19,NC(=O)OCC(COC(N)=O)c1ccccc1,0.8
20,COCC(=O)O[C@]1(CCN(C)CCCc2nc3ccccc3[nH]2)CCc2cc(F)ccc2[C@@H]1C(C)C,1.5 (active)

row,SMILES,fold change permeability
1,C=C1CCN([C@H](C)[C@](O)(Cn2cncn2)c2ccc(F)cc2F)CC1,1.4 (active)
2,CCN(CC)CCn1c(=O)c(Cc2ccc(OC)cc2)nc2ccccc21,0.7 (active)
3,COC(=O)Nc1nc2ccc(C(=O)c3cccs3)cc2[nH]1,1.4 (active)
4,CC1(C)CCC(NC(=O)[C@@H](N)CCC(=O)O)CC1,0.9
5,Cc1ccc(S(=O)(=O)NC(=O)NN2CCCCCC2)cc1,1
6,CC(=O)c1ccc2c(c1)N(CCCN(C)C)c1ccccc1S2,1.6 (active)
7,Oc1cc2c(c(Cl)c1O)CCNCC2c1ccccc1 (centres undefined),1.6 (active)
8,C[n+]1cc2c3c(ccc2c2ccc4cc5c(cc4c21)OCO5)OCO3,2.1 (active)
9,N[C@@H](CCC(=O)N[C@@H](CSN=O)C(=O)NCC(=O)O)C(=O)O,0.8
10,Cc1ccccc1N1C(=O)c2cc(S(N)(=O)=O)c(Cl)cc2NC1C (centres undefined),0.8
11,CC(=O)/C=C1\C(=O)N(C)c2ccccc21,1.2
12,CN1CC[C@]2(CCN3CCc4c(oc5ccccc45)[C@@H]3C2)N(C)C1=O,1.1
13,N=C(N)c1ccc(-c2ccc(-c3ccc(C(=N)N)cc3)o2)cc1,1.5 (active)
14,N[C@@H](Cc1ccc(O)c(O)c1)C(=O)O,0.8
15,Oc1cc2c(cc1O)C(c1ccccc1)CNCC2 (centres undefined),0.7 (active)
16,COc1cc2c(cc1OC)C1CC(=O)C(CC(C)C)CN1CC2 (centres undefined),0.7 (active)
17,CCCCNc1ccc(C(=O)OCCN(C)C)cc1,1.8 (active)
18,Cc1cc(C)c(/C=C2\C(=O)Nc3ccccc32)[nH]1,23.2 (active)
19,CCC1(C)CC(=O)NC1=O (centres undefined),0.7 (active)
